# Source: ChEMBL document CHEMBL2218924, “A broad activity screen in support of a chemogenomic map for kinase signalling research and drug discovery” (Biochem J, 2013)
# Columns and labels:
# [1] = molecular target: T1, Ephrin type-A receptor 3 (Homo sapiens) (UniProt P29320); conditions: at 10 µM
# T1 sequence (whole entry): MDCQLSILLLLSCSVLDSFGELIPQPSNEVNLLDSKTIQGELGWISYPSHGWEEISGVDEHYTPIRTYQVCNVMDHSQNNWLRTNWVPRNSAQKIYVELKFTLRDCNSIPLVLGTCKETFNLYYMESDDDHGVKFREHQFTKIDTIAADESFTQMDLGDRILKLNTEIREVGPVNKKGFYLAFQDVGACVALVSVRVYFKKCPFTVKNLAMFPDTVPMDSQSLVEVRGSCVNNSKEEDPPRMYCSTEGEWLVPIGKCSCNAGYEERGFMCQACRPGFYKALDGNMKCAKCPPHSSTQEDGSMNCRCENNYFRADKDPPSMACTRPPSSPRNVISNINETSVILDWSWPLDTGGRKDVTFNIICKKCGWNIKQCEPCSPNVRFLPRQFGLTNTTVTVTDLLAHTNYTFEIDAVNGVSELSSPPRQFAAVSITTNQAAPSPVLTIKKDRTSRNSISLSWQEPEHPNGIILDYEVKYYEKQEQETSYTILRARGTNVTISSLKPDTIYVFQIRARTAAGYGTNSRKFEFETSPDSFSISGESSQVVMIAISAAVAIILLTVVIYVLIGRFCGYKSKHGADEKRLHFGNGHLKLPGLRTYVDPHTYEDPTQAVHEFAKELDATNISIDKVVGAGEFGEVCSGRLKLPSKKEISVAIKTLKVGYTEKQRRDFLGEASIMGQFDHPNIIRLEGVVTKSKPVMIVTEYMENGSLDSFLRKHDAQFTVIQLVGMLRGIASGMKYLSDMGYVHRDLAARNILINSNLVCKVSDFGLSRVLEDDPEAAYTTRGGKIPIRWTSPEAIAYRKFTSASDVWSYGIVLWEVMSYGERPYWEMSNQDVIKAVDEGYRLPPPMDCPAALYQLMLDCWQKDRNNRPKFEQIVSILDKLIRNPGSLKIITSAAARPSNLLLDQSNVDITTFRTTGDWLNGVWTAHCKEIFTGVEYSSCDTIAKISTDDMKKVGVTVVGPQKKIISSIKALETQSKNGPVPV
# [2] = molecular target: Ephrin type-A receptor 4 (Homo sapiens) (UniProt P54764); conditions: at 1 µM
# [3] = molecular target: Ephrin type-A receptor 4 (Homo sapiens) (UniProt P54764); conditions: at 10 µM
# [4] = molecular target: Ephrin type-A receptor 5 (Homo sapiens) (UniProt P54756); conditions: at 1 µM
# [5] = molecular target: Ephrin type-A receptor 5 (Homo sapiens) (UniProt P54756); conditions: at 10 µM
# [6] = molecular target: T2, Ephrin type-A receptor 8 (Homo sapiens) (UniProt P29322); conditions: at 1 µM
# T2 sequence (whole entry): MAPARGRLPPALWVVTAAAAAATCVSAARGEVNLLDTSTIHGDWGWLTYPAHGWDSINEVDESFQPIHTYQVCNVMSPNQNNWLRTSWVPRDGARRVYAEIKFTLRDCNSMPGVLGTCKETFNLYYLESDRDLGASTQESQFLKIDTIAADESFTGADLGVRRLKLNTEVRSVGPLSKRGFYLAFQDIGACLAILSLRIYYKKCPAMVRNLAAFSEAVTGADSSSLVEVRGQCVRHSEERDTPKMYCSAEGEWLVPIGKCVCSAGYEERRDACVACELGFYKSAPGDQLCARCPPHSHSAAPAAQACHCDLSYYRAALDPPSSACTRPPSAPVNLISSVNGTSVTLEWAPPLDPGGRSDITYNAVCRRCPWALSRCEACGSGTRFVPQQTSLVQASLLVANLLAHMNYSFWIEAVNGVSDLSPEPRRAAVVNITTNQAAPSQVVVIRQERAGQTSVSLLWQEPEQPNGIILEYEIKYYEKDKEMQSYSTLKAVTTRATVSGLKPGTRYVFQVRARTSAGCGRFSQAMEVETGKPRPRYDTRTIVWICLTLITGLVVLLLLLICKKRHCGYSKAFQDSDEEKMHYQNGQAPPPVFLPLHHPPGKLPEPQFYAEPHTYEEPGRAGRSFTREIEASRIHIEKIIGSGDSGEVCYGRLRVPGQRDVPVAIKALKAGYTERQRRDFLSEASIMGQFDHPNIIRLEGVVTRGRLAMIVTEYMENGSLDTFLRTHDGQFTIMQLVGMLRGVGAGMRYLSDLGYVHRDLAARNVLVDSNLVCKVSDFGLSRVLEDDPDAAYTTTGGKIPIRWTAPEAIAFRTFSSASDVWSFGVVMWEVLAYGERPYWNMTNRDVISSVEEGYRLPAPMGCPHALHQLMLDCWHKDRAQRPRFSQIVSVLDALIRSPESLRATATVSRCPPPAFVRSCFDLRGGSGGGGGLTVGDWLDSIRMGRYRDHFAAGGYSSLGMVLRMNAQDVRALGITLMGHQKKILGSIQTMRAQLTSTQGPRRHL
# [7] = molecular target: T2, Ephrin type-A receptor 8 (Homo sapiens); conditions: at 10 µM
# [8] = molecular target: T3, Ephrin type-B receptor 1 (Homo sapiens) (UniProt P54762); conditions: at 1 µM
# T3 sequence (whole entry): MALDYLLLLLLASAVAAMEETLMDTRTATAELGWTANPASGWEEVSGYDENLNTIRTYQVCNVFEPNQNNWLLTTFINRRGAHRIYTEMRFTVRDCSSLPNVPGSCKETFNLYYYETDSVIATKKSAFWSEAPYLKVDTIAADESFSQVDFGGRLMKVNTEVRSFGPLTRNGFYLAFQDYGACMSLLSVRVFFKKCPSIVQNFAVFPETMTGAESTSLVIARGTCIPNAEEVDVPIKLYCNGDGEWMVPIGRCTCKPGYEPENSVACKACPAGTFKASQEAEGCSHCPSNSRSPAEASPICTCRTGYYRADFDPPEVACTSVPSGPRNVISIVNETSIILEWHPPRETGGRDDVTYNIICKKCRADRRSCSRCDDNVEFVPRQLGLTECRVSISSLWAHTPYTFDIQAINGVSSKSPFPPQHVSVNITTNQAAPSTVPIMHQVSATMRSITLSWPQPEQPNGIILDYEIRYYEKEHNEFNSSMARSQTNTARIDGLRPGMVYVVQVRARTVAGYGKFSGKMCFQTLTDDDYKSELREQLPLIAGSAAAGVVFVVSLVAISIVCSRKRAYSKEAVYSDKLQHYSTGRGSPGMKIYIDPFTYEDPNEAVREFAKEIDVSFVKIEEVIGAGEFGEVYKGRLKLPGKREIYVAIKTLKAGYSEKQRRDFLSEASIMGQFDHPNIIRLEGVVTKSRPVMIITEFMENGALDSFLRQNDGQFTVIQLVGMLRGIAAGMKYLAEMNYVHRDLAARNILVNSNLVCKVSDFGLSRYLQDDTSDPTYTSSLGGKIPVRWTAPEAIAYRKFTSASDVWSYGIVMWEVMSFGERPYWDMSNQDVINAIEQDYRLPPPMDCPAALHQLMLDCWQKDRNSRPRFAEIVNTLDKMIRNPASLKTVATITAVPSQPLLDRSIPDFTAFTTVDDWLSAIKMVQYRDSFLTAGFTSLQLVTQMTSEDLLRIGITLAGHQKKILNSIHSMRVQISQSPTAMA
# [9] = molecular target: T3, Ephrin type-B receptor 1 (Homo sapiens); conditions: at 10 µM
# [10] = molecular target: T4, Ephrin type-B receptor 3 (Homo sapiens) (UniProt P54753); conditions: at 1 µM
# T4 sequence (whole entry): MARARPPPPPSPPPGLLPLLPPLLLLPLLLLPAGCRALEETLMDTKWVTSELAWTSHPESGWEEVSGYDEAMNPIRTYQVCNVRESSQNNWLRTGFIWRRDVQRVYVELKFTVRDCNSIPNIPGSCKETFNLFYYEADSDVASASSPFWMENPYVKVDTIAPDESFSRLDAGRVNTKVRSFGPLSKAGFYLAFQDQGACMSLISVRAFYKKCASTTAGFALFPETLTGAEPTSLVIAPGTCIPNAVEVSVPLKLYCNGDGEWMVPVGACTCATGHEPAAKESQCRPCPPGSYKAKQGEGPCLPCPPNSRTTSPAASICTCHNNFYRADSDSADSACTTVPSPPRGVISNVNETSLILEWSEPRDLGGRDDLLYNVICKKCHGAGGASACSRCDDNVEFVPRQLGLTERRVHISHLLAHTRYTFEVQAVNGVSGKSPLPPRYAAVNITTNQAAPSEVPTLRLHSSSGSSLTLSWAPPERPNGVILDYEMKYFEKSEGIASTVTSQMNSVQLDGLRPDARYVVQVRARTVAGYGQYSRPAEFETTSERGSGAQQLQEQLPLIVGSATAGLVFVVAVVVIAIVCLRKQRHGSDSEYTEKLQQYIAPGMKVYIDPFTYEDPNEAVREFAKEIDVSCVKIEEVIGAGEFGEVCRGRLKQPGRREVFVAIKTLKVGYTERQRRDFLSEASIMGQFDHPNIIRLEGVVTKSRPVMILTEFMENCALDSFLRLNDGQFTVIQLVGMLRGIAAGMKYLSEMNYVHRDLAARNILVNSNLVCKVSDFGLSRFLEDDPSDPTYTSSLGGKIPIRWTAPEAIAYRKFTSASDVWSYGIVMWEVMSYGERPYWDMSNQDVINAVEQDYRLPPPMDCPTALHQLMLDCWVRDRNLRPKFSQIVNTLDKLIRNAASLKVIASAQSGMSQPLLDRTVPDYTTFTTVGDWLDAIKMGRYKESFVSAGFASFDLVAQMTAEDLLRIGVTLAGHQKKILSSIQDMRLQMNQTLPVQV
# [11] = molecular target: T4, Ephrin type-B receptor 3 (Homo sapiens); conditions: at 10 µM
# [12] = molecular target: T5, Ephrin type-B receptor 4 (Homo sapiens) (UniProt P54760); conditions: at 1 µM
# T5 sequence (whole entry): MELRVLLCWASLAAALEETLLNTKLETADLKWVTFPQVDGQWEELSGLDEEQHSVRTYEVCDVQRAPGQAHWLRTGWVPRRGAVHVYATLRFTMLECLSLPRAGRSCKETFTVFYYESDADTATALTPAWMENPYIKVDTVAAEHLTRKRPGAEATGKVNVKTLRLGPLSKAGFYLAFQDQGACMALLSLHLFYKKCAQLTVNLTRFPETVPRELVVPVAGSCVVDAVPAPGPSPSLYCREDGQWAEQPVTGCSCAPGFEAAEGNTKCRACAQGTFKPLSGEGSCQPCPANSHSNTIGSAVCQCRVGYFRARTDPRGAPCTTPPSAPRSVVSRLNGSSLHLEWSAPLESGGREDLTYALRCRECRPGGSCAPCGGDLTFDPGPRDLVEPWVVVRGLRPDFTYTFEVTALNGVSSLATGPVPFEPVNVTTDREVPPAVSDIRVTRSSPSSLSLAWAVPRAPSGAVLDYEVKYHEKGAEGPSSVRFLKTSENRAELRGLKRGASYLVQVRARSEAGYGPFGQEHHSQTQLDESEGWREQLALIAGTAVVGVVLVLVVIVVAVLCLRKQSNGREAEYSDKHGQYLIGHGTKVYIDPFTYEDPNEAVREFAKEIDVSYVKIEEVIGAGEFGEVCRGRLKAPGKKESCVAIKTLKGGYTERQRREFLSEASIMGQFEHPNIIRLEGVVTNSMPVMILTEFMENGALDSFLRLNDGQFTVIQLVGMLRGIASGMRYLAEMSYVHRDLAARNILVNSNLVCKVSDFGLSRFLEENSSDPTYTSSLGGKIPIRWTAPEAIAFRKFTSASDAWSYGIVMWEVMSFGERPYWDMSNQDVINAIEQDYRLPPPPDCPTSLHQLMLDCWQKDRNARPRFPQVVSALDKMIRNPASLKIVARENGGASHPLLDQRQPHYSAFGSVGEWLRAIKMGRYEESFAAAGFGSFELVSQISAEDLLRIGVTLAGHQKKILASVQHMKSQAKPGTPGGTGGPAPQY
# [13] = molecular target: T5, Ephrin type-B receptor 4 (Homo sapiens); conditions: at 10 µM
# [14] = molecular target: Receptor tyrosine-protein kinase erbB-4 (Homo sapiens) (UniProt Q15303); conditions: at 1 µM
# [15] = molecular target: Receptor tyrosine-protein kinase erbB-4 (Homo sapiens) (UniProt Q15303); conditions: at 10 µM
# [16] = molecular target: Focal adhesion kinase 1 (Homo sapiens) (UniProt Q05397); conditions: at 1 µM
# [17] = molecular target: Ephrin type-A receptor 7 (Homo sapiens) (UniProt Q15375); conditions: at 10 µM
# [18] = molecular target: Ephrin type-A receptor 7 (Homo sapiens) (UniProt Q15375); conditions: at 1 µM
# Chain of Focal adhesion kinase 1 (Homo sapiens) (Q05397 2-1052 limits assumed): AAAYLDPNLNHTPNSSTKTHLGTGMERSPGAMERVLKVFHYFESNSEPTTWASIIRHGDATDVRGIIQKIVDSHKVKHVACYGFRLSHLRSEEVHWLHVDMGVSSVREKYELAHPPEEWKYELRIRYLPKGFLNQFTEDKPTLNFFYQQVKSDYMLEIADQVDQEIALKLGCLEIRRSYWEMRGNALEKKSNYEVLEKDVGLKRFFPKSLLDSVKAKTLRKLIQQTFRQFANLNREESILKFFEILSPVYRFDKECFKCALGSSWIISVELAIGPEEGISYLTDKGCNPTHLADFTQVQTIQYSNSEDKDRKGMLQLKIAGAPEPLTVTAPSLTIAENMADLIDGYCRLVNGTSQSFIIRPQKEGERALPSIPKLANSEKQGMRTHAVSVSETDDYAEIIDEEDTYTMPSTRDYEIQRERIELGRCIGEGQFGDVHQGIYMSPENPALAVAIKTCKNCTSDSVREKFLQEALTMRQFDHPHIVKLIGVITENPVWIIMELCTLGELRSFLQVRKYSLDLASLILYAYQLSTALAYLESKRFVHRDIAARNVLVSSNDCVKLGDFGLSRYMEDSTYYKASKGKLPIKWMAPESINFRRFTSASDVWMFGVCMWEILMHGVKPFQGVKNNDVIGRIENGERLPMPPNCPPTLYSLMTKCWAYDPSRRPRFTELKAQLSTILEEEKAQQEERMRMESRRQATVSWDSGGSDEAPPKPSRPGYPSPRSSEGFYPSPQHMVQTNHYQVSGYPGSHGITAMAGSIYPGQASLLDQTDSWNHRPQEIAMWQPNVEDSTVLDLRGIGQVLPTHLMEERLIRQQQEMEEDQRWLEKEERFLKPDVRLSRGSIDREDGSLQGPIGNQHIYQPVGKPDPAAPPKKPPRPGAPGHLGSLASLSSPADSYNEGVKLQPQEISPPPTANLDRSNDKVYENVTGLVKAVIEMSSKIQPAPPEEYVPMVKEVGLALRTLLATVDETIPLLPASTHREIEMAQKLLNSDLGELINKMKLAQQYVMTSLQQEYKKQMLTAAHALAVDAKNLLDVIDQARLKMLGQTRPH
# Chain of Ephrin type-A receptor 7 (Homo sapiens) (Q15375 28-998 limits assumed): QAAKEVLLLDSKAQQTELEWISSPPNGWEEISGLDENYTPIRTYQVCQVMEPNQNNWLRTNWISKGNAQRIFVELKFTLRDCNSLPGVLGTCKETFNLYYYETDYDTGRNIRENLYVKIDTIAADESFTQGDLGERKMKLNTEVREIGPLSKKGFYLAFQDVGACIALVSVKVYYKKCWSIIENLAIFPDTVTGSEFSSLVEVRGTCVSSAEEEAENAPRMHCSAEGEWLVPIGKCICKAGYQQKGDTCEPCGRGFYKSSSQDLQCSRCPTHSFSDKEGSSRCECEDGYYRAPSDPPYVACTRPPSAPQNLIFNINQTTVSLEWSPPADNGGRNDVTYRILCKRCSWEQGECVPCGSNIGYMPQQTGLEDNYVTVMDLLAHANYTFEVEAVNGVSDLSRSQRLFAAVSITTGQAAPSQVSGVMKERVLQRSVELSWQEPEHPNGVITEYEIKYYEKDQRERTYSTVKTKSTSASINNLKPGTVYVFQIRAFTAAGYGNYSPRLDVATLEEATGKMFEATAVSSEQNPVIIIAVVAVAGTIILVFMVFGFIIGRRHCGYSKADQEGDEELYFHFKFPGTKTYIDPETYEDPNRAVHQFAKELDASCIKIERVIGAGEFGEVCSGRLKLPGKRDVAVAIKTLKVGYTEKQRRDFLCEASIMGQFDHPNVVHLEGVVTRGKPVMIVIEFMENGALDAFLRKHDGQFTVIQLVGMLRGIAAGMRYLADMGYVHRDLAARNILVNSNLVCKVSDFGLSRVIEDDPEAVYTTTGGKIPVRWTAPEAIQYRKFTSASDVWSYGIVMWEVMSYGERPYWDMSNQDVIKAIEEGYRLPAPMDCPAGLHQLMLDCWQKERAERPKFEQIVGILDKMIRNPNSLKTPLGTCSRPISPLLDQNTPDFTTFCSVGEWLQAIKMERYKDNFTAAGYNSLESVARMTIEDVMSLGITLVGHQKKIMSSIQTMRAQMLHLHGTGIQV
# Chain of Receptor tyrosine-protein kinase erbB-4 (Homo sapiens) (Q15303 whole entry): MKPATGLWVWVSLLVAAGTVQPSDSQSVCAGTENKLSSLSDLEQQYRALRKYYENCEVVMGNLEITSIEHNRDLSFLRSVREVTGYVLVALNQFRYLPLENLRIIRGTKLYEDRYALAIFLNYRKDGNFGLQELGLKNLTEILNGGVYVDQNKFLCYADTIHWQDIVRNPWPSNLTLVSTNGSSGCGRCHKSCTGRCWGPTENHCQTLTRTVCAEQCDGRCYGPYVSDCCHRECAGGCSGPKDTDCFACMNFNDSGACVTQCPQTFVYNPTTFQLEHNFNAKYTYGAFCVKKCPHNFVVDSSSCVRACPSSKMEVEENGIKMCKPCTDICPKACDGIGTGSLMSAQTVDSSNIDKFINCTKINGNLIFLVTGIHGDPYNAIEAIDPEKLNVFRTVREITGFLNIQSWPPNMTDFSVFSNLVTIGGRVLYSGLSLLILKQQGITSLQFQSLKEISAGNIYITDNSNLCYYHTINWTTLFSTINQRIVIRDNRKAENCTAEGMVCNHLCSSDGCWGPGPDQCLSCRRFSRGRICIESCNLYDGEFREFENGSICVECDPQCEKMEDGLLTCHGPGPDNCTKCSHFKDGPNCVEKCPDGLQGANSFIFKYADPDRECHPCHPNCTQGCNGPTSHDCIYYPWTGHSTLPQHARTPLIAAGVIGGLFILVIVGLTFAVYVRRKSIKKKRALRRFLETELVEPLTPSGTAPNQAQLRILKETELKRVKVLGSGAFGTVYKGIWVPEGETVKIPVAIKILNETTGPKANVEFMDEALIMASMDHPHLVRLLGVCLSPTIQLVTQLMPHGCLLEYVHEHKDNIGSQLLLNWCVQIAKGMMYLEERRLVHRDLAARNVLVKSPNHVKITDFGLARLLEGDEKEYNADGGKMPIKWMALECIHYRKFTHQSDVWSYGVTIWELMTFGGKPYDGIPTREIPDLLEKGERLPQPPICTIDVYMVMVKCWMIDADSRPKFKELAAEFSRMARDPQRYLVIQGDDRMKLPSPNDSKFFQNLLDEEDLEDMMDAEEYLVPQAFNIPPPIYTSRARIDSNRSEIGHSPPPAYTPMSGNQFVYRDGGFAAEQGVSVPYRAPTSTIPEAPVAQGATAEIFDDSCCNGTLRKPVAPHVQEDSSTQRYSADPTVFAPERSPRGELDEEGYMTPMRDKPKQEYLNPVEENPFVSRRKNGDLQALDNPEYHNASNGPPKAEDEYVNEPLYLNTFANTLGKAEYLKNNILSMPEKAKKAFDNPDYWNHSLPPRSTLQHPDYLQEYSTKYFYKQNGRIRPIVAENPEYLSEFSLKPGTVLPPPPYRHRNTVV
# Chain of Ephrin type-A receptor 5 (Homo sapiens) (P54756 whole entry): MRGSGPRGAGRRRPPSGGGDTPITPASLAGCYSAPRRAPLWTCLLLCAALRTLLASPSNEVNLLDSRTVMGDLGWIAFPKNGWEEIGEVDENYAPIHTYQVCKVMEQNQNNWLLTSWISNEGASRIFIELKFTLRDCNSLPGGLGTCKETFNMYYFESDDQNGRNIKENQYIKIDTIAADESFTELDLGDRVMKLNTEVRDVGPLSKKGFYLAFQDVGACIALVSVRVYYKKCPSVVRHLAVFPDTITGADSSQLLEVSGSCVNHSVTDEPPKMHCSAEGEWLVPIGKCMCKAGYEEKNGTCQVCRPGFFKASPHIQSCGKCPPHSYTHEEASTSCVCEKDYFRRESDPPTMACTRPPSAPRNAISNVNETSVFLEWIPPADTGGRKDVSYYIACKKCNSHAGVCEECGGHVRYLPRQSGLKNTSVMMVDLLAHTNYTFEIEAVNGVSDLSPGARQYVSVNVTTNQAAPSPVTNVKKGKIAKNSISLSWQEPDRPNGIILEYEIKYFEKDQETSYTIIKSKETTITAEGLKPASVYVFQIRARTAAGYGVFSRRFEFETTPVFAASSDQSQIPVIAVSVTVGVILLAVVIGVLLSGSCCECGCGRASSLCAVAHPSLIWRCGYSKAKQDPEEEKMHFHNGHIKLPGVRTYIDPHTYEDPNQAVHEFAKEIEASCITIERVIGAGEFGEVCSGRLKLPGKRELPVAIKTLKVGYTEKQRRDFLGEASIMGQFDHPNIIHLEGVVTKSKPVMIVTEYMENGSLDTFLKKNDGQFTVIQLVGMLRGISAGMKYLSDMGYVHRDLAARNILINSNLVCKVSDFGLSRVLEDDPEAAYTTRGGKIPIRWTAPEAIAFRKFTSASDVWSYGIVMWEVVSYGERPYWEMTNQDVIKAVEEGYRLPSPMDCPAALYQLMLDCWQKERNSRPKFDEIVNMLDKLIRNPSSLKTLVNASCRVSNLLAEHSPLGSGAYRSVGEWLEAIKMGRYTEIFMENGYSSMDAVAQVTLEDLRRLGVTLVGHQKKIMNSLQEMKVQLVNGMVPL
Structure (SMILES),residual activity [1] [%],residual activity [2] [%],residual activity [3] [%],residual activity [4] [%],residual activity [5] [%],residual activity [6] [%],residual activity [7] [%],residual activity [8] [%],residual activity [9] [%],residual activity [10],residual activity [11] [%],residual activity [12] [%],residual activity [13] [%],residual activity [14] [%],residual activity [15] [%],residual activity [16] [%],residual activity [17] [%],residual activity [18] [%]
O=C1NC(=O)c2c1c1c3ccccc3[nH]c1n1cncc21,83,98,94,105,76,88,93,90,74,121% (inactive),97,82,73,87,73,57,,
CC(C)(C)c1nc2c3ccc(F)cc3c3c(=O)[nH]ccc3c2[nH]1,72,,,,,103,103,,99,,,,,,,51,,
NCCNc1ncc(C(N)=O)c(Nc2cccc(C(F)(F)F)c2)n1,,,,102,74,,,,,113% (inactive),111,102,101,,75,64,72,
N#C/C(=C\c1ccc(O)c(O)c1)C(=O)NCc1ccccc1,,,,101,,,,,,,133,129,102,,,127,85,104
